High-throughput results as filed in PubChem BioAssay.
Only some compounds are listed: those with a hit (about 0.48% of all), similar ones and a draw of the others.
LRH-1 inv ag = LRH-1 (NR5A2) inverse agonists, primary screen, cell-based, luminescence, HEK293T, StAR-luciferase reporter | hit rate 0.13% among 360,000 | AID 602396, 2012 | LRH-1 transfected, 24 h | inhibition, % at 3.6 µM | Nuclear receptor subfamily 5 group A member 2 (Homo sapiens), O00482;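 active = inhibition above the mean inhibition of all tested compounds plus 3 SD, cut at about 73% in these data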
SRC3 inh = SRC3 coactivator transcriptional activity inhibitors, primary screen, cell-based, luminescence. Nuclear receptor coactivator 3 (Homo sapiens), Q9Y6Q9. HEK293 GAL4-SRC3 luciferase reporter. inhibition, % at 3.6 µM. hit rate 0.17% among 360,000. AID 588352, 2011;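 active = inhibition above a per-campaign cutoff, the mean of all compounds plus 3 SD, cut at about 60% in these data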;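 note: higher means less SRC3-driven luciferase light from the GAL4 reporter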
LGR2 inh = inhibitors of bursicon-induced LGR2 CRE-luciferase signal, primary screen, cell-based, HEK293, CRE-luciferase reporter, bursicon stimulation; bursicon-stimulated, 4 h; inhibition, % at 9.99 µM; hit rate 0.35% among 380,000;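 active = drop in luminescence signal, shown as inhibition above about 50% in the replicate tests, limit read from the data, passing the limit was not always enough; inconclusive = probably only some replicates passing the limit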;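 note: agonist challenge used bursicon conditioned medium at about half maximal strength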
SRC1 inh = SRC1 coactivator transcriptional activity inhibitors, primary screen, cell-based, luminescence; HEK293 GAL4-SRC1 luciferase reporter; inhibition, % at 3.6 µM; Nuclear receptor coactivator 1 (Homo sapiens), Q15788; hit rate 0.12% among 360,000;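 active = inhibition above the campaign mean plus 3 SD, with each screening campaign given its own cutoff, cut at about 60% in these data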
SRC2 inh = inhibition of GAL4-SRC2 driven luciferase reporter, primary screen, SRC2 inhibitor project, cell-based, luminescence; HEK293 GAL4-SRC2 luciferase reporter; inhibition, % at 9 µM; hit rate 0.17% among 370,000;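 active = inhibition above the mean inhibition of all tested compounds plus 3 SD, set per campaign, cut at about 52% in these data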
Hits are given with their value; i = inactive; ? = inconclusive; nt = no result given.

SMILES	LRH-1 inv ag	SRC3 inh	LGR2 inh	SRC1 inh	SRC2 inh
CCC(=O)N1[C@@H]2Cn3c(ccc(C4=CCCC4)c3=O)[C@H]1[C@@H](C(=O)OC)[C@@H]2CO	nt	nt	i	nt	nt
CC1=C(O)C(=O)C=C2C1=CC=C1C2(C)CCC2(C)C3CC(C)(C(=O)O)CCC3(C)CCC12C (stereo not given)	92.9	i	nt	i	i
CCOc1ccc(-n2c(-c3ccoc3)nc3ccccc3c2=O)cc1	i	i	i	i	i
COc1ccc(C[C@H]2NC[C@H](O)[C@H]2OC(C)=O)cc1	102.1	92.7	nt	94.6	70.5
CC(C)CC(NC(=O)CCCNC(=O)CCC(=O)OC1O[C@H]2OC3(C)CC[C@H]4[C@H](C)CCC(C1C)C24OO3)C(=O)O (stereo not given in full)	84.0	72.7	i	i	i
O=C(CF)N(O)c1ccc(C=Cc2ccccc2)cc1	i	i	58.3	i	i
N#Cc1cccc(-c2ccc([C@@H]3[C@H](CO)N4CCCCN(C(=O)Cc5ccccc5)C[C@@H]34)cc2)c1	nt	nt	i	nt	nt
O=C(Cc1ccccc1)N1CCCCN2[C@@H](CO)[C@@H](c3ccc(C#Cc4ccccc4)cc3)[C@@H]2C1	nt	nt	i	nt	nt
CCOC(=O)[C@]12Cc3cc(OC)ccc3[C@H]1N(C1CCCCC1)C(=O)c1ccccc12	i	nt	50.4	nt	i
CCOC(=O)[C@]12Cc3cc(Cl)ccc3[C@H]1N(C)C(=O)c1ccccc12	i	nt	i	nt	i
CCCNC(=O)N1[C@@H]2c3ccc(-c4ccccc4OC)c(=O)n3C[C@H]1[C@H](CO)[C@H]2C(=O)OC	nt	nt	i	nt	nt
CCOC(=O)[C@]12Cc3cc(OC)ccc3[C@H]1N(C)C(=O)c1ccccc12	i	nt	i	nt	i
O=C(Cc1ccccc1)N1C[C@@H]2[C@H](c3ccccc31)[C@H](CO)N2Cc1ccccc1	nt	nt	i	nt	nt
O=C(Cc1ccccn1)N1CCCCN2[C@H](CO)[C@H](c3ccc(Br)cc3)[C@@H]2C1	nt	nt	i	nt	nt
C=C1C(=O)OC2CC3(C)OC3C3OC3C3=CC(OC3=O)C12 (stereo not given)	i	i	nt	i	i
CC1C(OC(=O)CCC(=O)NC(C)(C)CO)O[C@H]2OC3(C)CC[C@H]4[C@H](C)CCC1C24OO3 (stereo not given in full)	90.5	i	i	i	i
CCOc1ccc(-c2c(C)n(-c3ccc(OCC)cc3)c3[n+]2CCCCC3)cc1	88.3	81.9	i	74.5	i
N#Cc1cccc(-c2ccc([C@@H]3[C@@H](CO)N4CCCCN(C(=O)Cc5cccnc5)C[C@@H]34)cc2)c1	nt	nt	i	nt	nt
C=C1C(=O)OC2CC3(C)OC3CCC(C)=CC(OC(C)=O)C12 (stereo not given)	i	i	40.0	i	i
O=c1[nH]c(O)c(N=Nc2ccc3c(c2)OCCO3)c(=O)[nH]1	i	69.1	67.2	66.7	58.5
Cc1nc2cc(-c3ccc(Cl)cc3)nn2c(C)c1CCC(=O)N1CCC2(CC1)OCCO2	i	i	nt	i	55.8
COc1ccc(C#Cc2ccc([C@@H]3[C@@H](CO)N4CCCCN(C(=O)Cc5ccncc5)C[C@H]34)cc2)cc1	nt	nt	i	nt	nt
COc1ccc2c(c1)/C(=C/c1cnc[nH]1)C(=O)N2	82.5	i	95.2	i	i
COc1ccc(CCNC2CCCCC2)cc1	i	i	i	i	i
CCOC(=O)[C@]12Cc3cc(Cl)ccc3[C@H]1N(Cc1ccccc1)C(=O)c1cc(OC)ccc12	i	nt	?	nt	i
SMILES	LRH-1 inv ag	SRC3 inh	LGR2 inh	SRC1 inh	SRC2 inh
CC=Cc1ccc2n(c1=O)C[C@H]1[C@H](CO)[C@@H](C(=O)O)[C@@H]2N1S(=O)(=O)c1ccccc1C (mixture of isomers)	nt	nt	i	nt	nt
C[C@H]1[C@H](OC(=O)CCC(=O)NCc2ccc(C(=O)O)cc2)O[C@@H]2O[C@@]3(C)CC[C@H]4[C@H](C)CC[C@@H]1C24OO3	89.1	71.7	nt	61.7	nt
CCCCCN1C(=O)c2cc(OC)ccc2[C@@]2(C(=O)OCC)Cc3cc(Cl)ccc3[C@@H]12	i	nt	66.6	nt	i
COC(=O)C[C@]1(C(=O)OC)CN(C#N)N(c2ccc(Cl)cc2)C12c1ccccc1-c1ccccc12	i	66.9	77.9	i	91.2
O=C(COc1ccccc1)N1CCN(C/C=C/c2ccccc2)CC1	i	i	nt	i	i
CN1[C@@H]2CNc3ccccc3[C@@H]2[C@@H]1CO	nt	nt	i	nt	nt
